Source: PubChem
ANO1 activ: mouse TMEM16A channel activation, primary screen; AID 623877; 0.3% of 340,000 active; Q8BHY3; HEK293 TMEM16A/YFP-H148Q/I152L, iodide quench fluorescence; hits give low values; B-score at 10 µM;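 active means fluorescence-ratio B-score plate-corrected deviation score at least 3 library SD below zero, with starting fluorescence score within 5 deviations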;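 further: channel opened by trigger with iodide after compound preincubation; score built on the fluorescence ratio of max minus min over baseline; more negative score means more quench and so TMEM16A activation or potentiation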
KCNK9 block: inhibitors of human KCNK9 two-pore domain potassium channel | Q9NPC2 | HEK293 KCNK9, FluxOR thallium flux fluorescence; hits give low values | B-score at 10 µM | 1.2% of 310,000 active | AID 488922;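 active means ratio B-score over 3 SD below the library mean, with starting fluorescence within 5 SD of its mean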;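 further: negative B-score means less thallium flux so channel inhibition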
ANO1 block: blocks the mouse calcium-activated chloride channel TMEM16A | HEK293 TMEM16A/YFP iodide influx fluorescence, ionomycin | normalized B-score (activity score, 25-100; higher = stronger inhibition) at 10 µM | 1.2% of 310,000 active | Q8BHY3;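 active means ratio plate-corrected score three or more library SD toward inhibition, starting fluorescence score within five deviations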;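 further: score derived from kinetic fluorescence span divided by baseline fluorescence per well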
Kir21 inh: Kir2.1 (mouse) channel inhibition; 0.85% of 310,000 active; B-score at 10 µM; P35561; HEK293-Kir2.1, FluxOR thallium flux fluorescence; hits give low values;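 active means fluorescence ratio B-score at or below minus 3 SD of library scores, with starting-brightness B-score within 2 SD, cut at about -4.2 in these data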;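 further: channel flux triggered by added potassium and thallium sulfate stimulus; B-score of peak minus minimum fluorescence over baseline after thallium stimulus; more negative B-score means stronger Kir2.1 block with less thallium influx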
KCNK3 block: human KCNK3 channel inhibition, primary screen | 0.84% of 340,000 active | B-score at 10 µM | CHO-KCNK3 thallium flux, FluxOR fluorescence; hits give low values | O14649;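 active means B-score under library mean minus 4 SD, starting fluorescence ratio at most library mean plus 5 SD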;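 further: more negative B-score means stronger inhibition of thallium flux through KCNK3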
Target sequence (O14649 whole entry, looked up): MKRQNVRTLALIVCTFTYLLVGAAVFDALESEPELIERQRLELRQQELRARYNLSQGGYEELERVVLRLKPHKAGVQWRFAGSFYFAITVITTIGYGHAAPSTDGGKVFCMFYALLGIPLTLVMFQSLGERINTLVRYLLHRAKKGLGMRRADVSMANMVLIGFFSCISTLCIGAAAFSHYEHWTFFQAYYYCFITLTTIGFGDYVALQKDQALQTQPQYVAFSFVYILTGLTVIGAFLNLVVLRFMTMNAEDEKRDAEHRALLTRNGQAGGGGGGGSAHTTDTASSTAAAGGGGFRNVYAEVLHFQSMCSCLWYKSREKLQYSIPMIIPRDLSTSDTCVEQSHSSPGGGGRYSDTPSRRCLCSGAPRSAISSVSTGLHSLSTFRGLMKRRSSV
KCNK9 inh conf: human KCNK9 inhibitor confirmation; shares compounds with KCNK9 block; HEK293 KCNK9 cells, FluxOR thallium flux fluorescence; inhibition, % at 10 µM; 43% of 4,900 active; AID 492992;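 active means thallium signal inhibited by more than 5 SD of the compound-free buffer control wells, on both duplicate plates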;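 further: 0% = assay buffer control wells without compound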
Kir21 sel: tests whether KCNK9 modulators also affect mouse Kir2.1 | shares compounds with KCNK9 block | Kir2.1 cells, FluxOR thallium flux fluorescence | inhibition, % at 10 µM | 4% of 4,900 active;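 active means thallium signal drop more than 5 SD beyond the mean of the no-compound control wells, seen in both duplicate plates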;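 further: signal is fluorescence rise after thallium addition divided by baseline fluorescence; plate controls were assay buffer only for no effect and full block by chlorpromazine control for full effect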
KCNK9 uninduced: second counter-screen for KCNK9 modulators: effect in non-induced cells | shares compounds with KCNK9 block | non-induced KCNK9-HEK293, FluxOR thallium flux | inhibition, % at 10 µM | 40% of 4,900 active | AID 492997;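 active means thallium signal drop beyond 5 SD of the untreated control mean, on both duplicate plates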;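 further: plate controls were buffer only IC0 wells for no effect and SID17386958 at its maximal inhibitory level for full effect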
* hit, by the source's call; i = inactive; / = no result given. In the library only some 3.5% were active in any assay of this set; here they are far more common.

SMILES | ANO1 activ | KCNK9 block | ANO1 block | Kir21 inh | KCNK3 block | KCNK9 inh conf | Kir21 sel | KCNK9 uninduced
Cc1ccc(CN2CCN(Cc3ccc4cc(F)ccc4n3)CC2CCO)o1 (configuration not stated) | i | i | i | -1.63 | i | / | / | /
Cc1ccccc1CSCCNC(=S)Nc1ccccc1 | i | i | i | -0.14 | i | / | / | /
Fc1ccccc1N1CC(c2ccccc2)C(c2cccs2)=N1 (configuration not stated) | i | -8.55* | i | 1.9 | i | 34.0%* | i | 43.0%*
COc1cc(-c2nc(-c3ccc4c(c3)-c3ccccc3S4(=O)=O)c(-c3ccccc3)[nH]2)cc(OC)c1O | i | -16.4* | i | -0.05 | -10.3* | 69.0%* | i | 27.5%*
COc1cc(-c2nc(-c3ccccc3)c(-c3cc([N+](=O)[O-])ccc3C)[nH]2)cc(OC)c1OC | i | -13.5* | i | -0.67 | -11.5* | 60.0%* | i | 23.5%*
COC(=O)c1cc2sc(Cl)cc2n1CC(=O)Nc1cccc(SC)c1 | i | -10.1* | i | 0.3 | i | 48.5%* | i | 32.5%*
COc1ccc(C2Nc3ccccc3C(=O)N2Cc2ccco2)cc1COc1ccc(F)cc1 (configuration not stated) | i | -9.01* | i | -1.27 | i | 35.0%* | i | 36.0%*
COc1ccc(C2Nc3ccccc3C(=O)N2Cc2ccco2)cc1CN1C(=O)c2ccccc2C1=O (configuration not stated) | i | i | i | 1.75 | i | / | / | /
CC1=NNC(=O)/C1=C\c1cn(-c2ccccc2)nc1-c1ccccc1 | i | i | i | -0.07 | i | i | i | i
Cc1cc(Cl)ccc1C(=O)C1CCCN(C(=O)c2cccc(N3CCCC3=O)c2)C1 (configuration not stated) | i | i | i | -2.34 | i | / | / | /
O=C(CCC(=O)Nc1cccc(C(F)(F)F)c1)NCC1CCCO1 (configuration not stated) | i | i | i | 2.61 | i | / | / | /
CSC(=NC#N)N1CCN(C(=NC#N)SC)CC1 | i | i | i | -0.19 | i | / | / | /
CC1CCN(c2ccccc2NC(=S)NC(=O)C(C)(C)C)CC1 | i | -10.5* | i | 0.1 | i | 42.0%* | i | 33.0%*
Cc1ccc(S(=O)(=O)N/N=C/c2ccccc2F)cc1[N+](=O)[O-] | i | i | i | -0.03 | i | / | / | /
Cc1ccc(C(C2=C(O)CC(C)(C)CC2=O)C2C(=O)CC(C)(C)CC2=O)s1 (configuration not stated) | i | i | i | -0.03 | i | / | / | /
C/C(=N\Nc1ccc(S(=O)(=O)N2CCOCC2)cc1[N+](=O)[O-])C(C)C | i | i | i | 1.93 | i | / | / | /
C[C@@H](NC(=O)/C(C#N)=C/c1ccc(O)c(O)c1)c1ccccc1 | i | / | i | / | i | / | / | /
CC(C)C(OC(=O)c1nsc(Cl)c1Cl)C(=O)NCC1CCCO1 (configuration not stated) | i | i | i | 2.22 | i | / | / | /
Cc1nn(C)c(C)c1NS(=O)(=O)c1ccc(Cl)cc1 | i | i | i | 0.12 | i | / | / | /
CCCCCCc1cc2cc(S(=O)(=O)c3ccc(Cl)cc3)c(=O)oc2cc1O | i | i | i | 1.56 | i | / | / | /
Cc1ccc2nc(-c3ccccc3)c(CN3CCN(c4ccccc4F)CC3)n2c1 | i | i | i | 0.73 | i | i | i | i
Cc1cc(C)c(NC(=O)c2cccc3c2C(=O)N(C2CCCCC2)C3)c(C)c1 | i | -12* | i | 0.01 | i | i | i | 52.0%*
O=C(COc1ccc2c(c1)CCC2)N1CCN(c2cccc(C(F)(F)F)c2)CC1 | i | i | i | 0.6 | i | i | i | i
CCC1CCCCN1S(=O)(=O)c1ccc(NC(=O)c2snnc2C)cc1 (configuration not stated) | i | i | i | -0.92 | i | / | / | /
FCCCOc1ccc(/C=N/OCc2ccc(Cl)cc2Cl)cc1 | i | i | i | -0.85 | i | i | i | i
SMILES | ANO1 activ | KCNK9 block | ANO1 block | Kir21 inh | KCNK3 block | KCNK9 inh conf | Kir21 sel | KCNK9 uninduced
O=C(CCN1C(=O)c2ccccc2C1=O)N1CCN(C(=O)c2ccccc2)CC1 | i | i | i | -0.03 | i | / | / | /
CCC/C(O)=C1\C(=O)CCCC1=NCCc1c(C)[nH]c2ccc(OC)cc12 | i | i | i | -1.02 | i | / | / | /
CCOc1cc(CN2CCN(c3ccc(C(C)=O)cc3)CC2)ccc1OC | i | i | i | 0.34 | i | / | / | /
COc1ccc(S(=O)(=O)N2CCCCCC2)cc1C(=O)N(C)Cc1ccc(C)cc1 | i | i | i | -1.91 | i | i | i | i
Cc1ccc(F)c([C@H]2[C@H]3C=CC[C@@H](C)[C@@H]3C(=O)N2Cc2ccccc2)c1 | i | -8.55* | i | -0.15 | i | 52.5%* | i | 60.5%*
CC1=C([N+](=O)[O-])C(c2cccc(Br)c2)C2=C(N1)c1ccccc1C2=O (configuration not stated) | i | -8.37* | 100* | 0.48 | i | 53.5%* | i | 38.0%*
Cc1ccc(-c2ccc(C)c(N)c2C)c(C)c1N | i | i | i | -0.95 | i | / | / | /
CSc1nc2ccccc2cc1/C=C(\C#N)c1cccc(C)c1 | i | i | i | 1.84 | i | / | / | /
N#Cc1c(N)nc2c(c1-c1ccc3c(c1)OCO3)CCc1ccccc1-2 | i | -11* | i | 0.84 | i | 31.0%* | i | 30.0%*
COc1ccc(/C=N/NC(=O)c2nc(-c3ccccc3)cc(-c3ccccc3)n2)cc1OC | i | -9.73* | i | -2.23 | i | 31.0%* | i | i
c1ccc(CN2CCN(c3nc(-c4ccccc4)nc4ccccc34)CC2)cc1 | i | -16.8* | i | 0.9 | i | 34.5%* | i | 27.5%*
O=C(NCC1CCCO1)c1ccc2c(=O)n(CC3CCCO3)c(=S)[nH]c2c1 (configuration not stated) | i | i | i | -0.22 | i | / | / | /
CCOC(=O)Cn1c(=O)cc(C)c2cccc(C)c21 | i | i | i | -1.29 | i | i | i | i
c1ccc(CC2CCN(C3=Nc4cccc5cccc3c45)CC2)cc1 | i | -9.01* | i | -1.45 | i | 36.0%* | 35.0%* | 38.0%*
CN(Cc1cccc2cnccc12)C(=O)c1cc(COc2ccc(F)cc2F)on1 | i | i | / | -0.94 | i | / | / | /
COc1cccc(/C=N/NC(=O)c2cnccn2)c1 | i | i | i | -0.2 | i | / | / | /
O=C(CN1C(=O)S/C(=C\c2ccccn2)C1=O)Nc1ccccc1 | i | i | i | 2.18 | i | / | / | /
COc1ccc(CC(C)N2CCN(c3cccc(C(F)(F)F)c3)CC2)cc1OC (configuration not stated) | i | i | i | 0.31 | i | i | i | i
